This is a sample that favours compounds with a hit; in the whole collection about 19% have one here.
HT1080NT lethal: qHTS for induction of synthetic lethality in tumor cells producing 2HG: qHTS for the HT-1080-NT fibrosarcoma cell line; HT-1080-NT fibrosarcoma viability, CellTiter-Glo ATP luminescence, 48 h; Potency, µM (titrated, usually from 46.1 µM), inactives show top-dose activity, negative = less viability, usual class: cytotoxic; 360,000 tested, 1.6% active; AID 686970, 2013;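 also: NT is the 2HG producing partner of a matched IDH1 knockdown line; potency is read from the fitted curve at half-maximal effect; 0% = DMSO-treated cells and -100% = media-only wells without cells; nearly all actives have a fitted effect of over 55% in size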
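A 48-hour cytotoxicity screen used HT-1080-NT cells plated 2 hours before compound delivery. ATP-based CellTiter-Glo luminescence measured viability, normalized to DMSO and no-cell controls.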
HT1080 IDH1KD tx: qHTS for induction of synthetic lethality in tumor cells producing 2HG: qHTS for the HT-1080-IDH1KD cell line; HT-1080 IDH1 knockdown viability, ATP luminescence, 48 h; Potency, µM (top dose mostly 46.1 µM), without a hit: at the highest dose activity, negative = toxicity, most hits filed as cytotoxic; 360,000 tested, 2% active;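 also: potency is read from the fitted curve at half-maximal effect; 0% = DMSO wells and -100% = cell-free medium wells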
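Using the IDH1-knockdown HT-1080 line run in the same batch and compound series as the NT line, viability after 48 h at 37 °C was determined by CellTiter-Glo luminescence and expressed as % activity.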
DT40 TDP1 CPT: qHTS for Inhibitors of human tyrosyl-DNA phosphodiesterase 1 (TDP1): qHTS in cells in presence of CPT; chicken DT40 Tdp1-/-;hTDP1 cells + 20 nM CPT, ATP luminescence, 48 h; Potency, µM (doses to about 46.2 µM), for inactives: top-dose activity change, negative = growth inhibition, hits mostly inhibitors; 420,000 tested, 12% active; also: potency is read from the fitted curve at half-maximal effect; nearly all actives have a fitted effect of over 55% in size
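Chicken DT40 Tdp1-/- cells complemented with human TDP1, 400 cells/well, exposed to compounds plus 20 nM camptothecin for at least 48 h at 37 C; viability read as ATP content by CellTiter-Glo luminescence.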
IL-1B inflam inh: qHTS for Inhibitors of Inflammasome Signaling: IL-1-beta AlphaLISA Primary Screen. THP-1 LPS/ATP IL-1B secretion, AlphaLISA, 16 h; active compounds read low. activity change, % at 57.5 µM. 360,000 tested, 4.7% active. AID 743279, 2014; in the data active = activity change below about -50%; inconclusive = mostly about -30% to -49%
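THP-1 cells pretreated 1 hr with compounds (up to 57.5 uM final), then stimulated with LPS (250 ng/mL final) plus ATP (1.25 mM final); secreted IL-1B measured by AlphaLISA after 16 hr, decreased signal indicating inhibition.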
TDP1 cell noCPT: qHTS for Inhibitors of human tyrosyl-DNA phosphodiesterase 1 (TDP1): qHTS in cells in absence of CPT | Potency, µM (titrated, usually from 46.2 µM), without a hit: at the highest dose activity change, negative = growth inhibition, actives largely listed as inhibitors | 420,000 tested, 15% active | AID 686978, 2013 | DT40 Tdp1-/- hTDP1 cells, no CPT, ATP luminescence, 48 h; also: potency is read from the fitted curve at half-maximal effect; nearly all actives have a fitted effect of over 55% in size
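Cells were dispensed at 400 per well, compounds added by pin tool, plates incubated ≥48 hr at 37 °C, then CellTiter-Glo added for 30 min at room temperature before luminescence reading. Line: DT40 Tdp1-/- complemented with hTDP1; camptothecin omitted.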
Numbers without * were called inactive; i = inactive; ? = inconclusive; . = no result given; [ ] = another dose, or the depositor's remark. Unless noted, calls follow the shape of the dose curve; as a rule, active = well fitted curve in the direction sought with a large enough effect; inconclusive = small, poorly fitted or top-dose-only effect, or another doubt; inactive = no such curve, though single readings can be large; an effect the other way counts as inactive or inconclusive. Unless noted, % is scaled to controls: 0 for no effect and ±100 for the full control effect.

SMILES | HT1080NT lethal | HT1080 IDH1KD tx | DT40 TDP1 CPT | IL-1B inflam inh | TDP1 cell noCPT
COC(=O)[C@@]12C[C@@H](CC(=O)NCCc3ccccc3OC)C(=O)N(Cc3ccco3)C1=CCC(C)(C)C2 | ? | ? | ? | -13 | ?
CCCCCCn1c(=O)n2n(c1=O)[C@@H]1CN(S(=O)(=O)c3ccc(C)cc3)C[C@]1(O)[C@@H](OC(=O)NC1CC1)C2 | 0% | 5% | ? | 4 | 16µM*
CCOC(=O)CSc1nc2cc(OC)c(OC)cc2cc1C#N | . | . | ? | . | 18µM*
C[C@@H]1CN([C@@H](C)CO)C(=O)CCCn2cc(nn2)CO[C@H]1CN(C)S(=O)(=O)c1ccc(-c2ccccc2)cc1 | 1% | 8% | 9.2µM* | 34 | 6.5µM*
O=C(CNC(=O)C1COc2ccccc2O1)N/N=C/c1ccc(O)cc1O (configuration not stated) | -14% | ? | 6.5µM* | 76 | 6.5µM*
CNS(=O)(=O)c1cccc(C(=O)OCC(=O)Nc2ccc(OC)cc2[N+](=O)[O-])c1 | 0% | 5% | 33µM* | 7 | 6.5µM*
O=C(CNC(=S)NC(=O)c1ccc(Cl)cc1)c1ccccc1 | -1% | 0% | -6% | 34 | ?
CCOC(=O)c1cccc(NC(=O)c2cnn(-c3ccccc3)c2-n2cccc2)c1 | . | . | 26µM* | . | 21µM*
Cc1cccc(CNC(=O)c2cnn(-c3ncc4c(n3)-c3ccccc3CC4)c2C2CC2)n1 | . | . | 7%[9.04 µM] | . | 5%
Cc1onc(-c2ccccc2)c1C(=O)NC(=S)NNC(=O)c1ccccc1O | 8.2µM* | 5.2µM* | 3.7µM* | 100 | 3.3µM*
COc1ccc(-c2cc(C(=O)NCc3ccc(F)cc3)c3c(-c4ccc(F)cc4)[nH]nc3n2)cc1OC | . | . | 16µM* | . | 18µM*
CCOC(=O)C1=NNC(C(=O)c2ccc(C)cc2)C1c1ccc(C)cc1 (configuration not stated) | -1% | -5% | ? | -6 | 16µM*
CNc1c(Br)cc(C(O)C2=CCc3ccccc32)cc1Br (configuration not stated) | . | . | 8.9µM* | . | 4.5µM*
CCOc1ccc(NC(=O)CSc2oc(-c3cccs3)nc2S(=O)(=O)c2ccc(C)cc2)cc1 | . | . | 12µM* | . | 3.3µM*
Cc1cc(C)nc(NCCC(=O)O)n1 | 17% | 19% | 3% | 36 | 10%
Cc1cc2nc(C(C)(C)C)c(Cc3ccsc3)n2c(C)c1Br | 29µM* | ? | ? | 69 | ?
CC(C)(C)c1ccc(C(=O)C2CC2)cc1 | 2% | 8% | 7% | -26 | 0%
CSc1ccccc1NC(=O)CN1CC(C)OC(C)C1 (configuration not stated) | 30% | -1% | -21% | 35 | 13%
Cc1cc(C)n(-c2nc3ccccc3nc2N2CCN(C(=O)c3ccc(Cl)cc3)CC2)n1 | -26% | ? | ? | -59* | ?
Cc1[nH]n(-c2ccccc2)c(=O)c1/C=N/NC(=O)C(C)C | -8% | -24% | 15µM* | 7 | ?
Cc1ccc(N2C(=O)CCC2=O)c(C)c1 | 17% | 20% | 4% | -6 | -2%
COC(=O)c1sc2ccccc2c1-n1cccc1C(=O)C(=O)Nc1ccc(OC)cc1 | -23% | -10%[9.24 µM] | ? | 22 | ?
O=C(Nc1ccc(S(=O)(=O)N2CCCC2)cc1)c1ccc([N+](=O)[O-])cc1 | -3% | -5% | 1% | 4 | -15%
COc1ccc(-c2noc(-c3ccc(NC4CCCCC4)c([N+](=O)[O-])c3)n2)cc1 | . | . | 0% | . | 7%
O=C1C(Cl)=C(N2CCC(C(=O)O)CC2)C(=O)c2ccccc21 | ? | ? | 15µM* | 0 | 16µM*
SMILES | HT1080NT lethal | HT1080 IDH1KD tx | DT40 TDP1 CPT | IL-1B inflam inh | TDP1 cell noCPT
Cc1csc2ncc(C(=O)NC(C)c3ccccc3)c(=O)n12 (configuration not stated) | 2% | 1% | ? | 39 | ?
COc1cccc(CCNC(=O)c2c(O)nc3cc(C)ccn3c2=O)c1 | . | . | 4% | . | 14%
CC1CCCCN1CCCNC(=O)c1ccc2nc(N3CCCCC3)sc2c1 (configuration not stated) | 4% | -10% | ? | 0 | ?
CN(C)CCN(Cc1ccccc1)c1ccnc(N(C)C)c1C#N | 2% | 8% | -25% | -25 | ?
COc1ccc(C2=CC(=O)C[C@H](c3ccc(OC)cc3)C2)cc1 | -1% | 2% | -24% | -2 | ?
COc1ccc(OC)c(NCc2cccn2-c2nnc(N3CCC(C)CC3)s2)c1 | . | . | 2.9µM* | . | 2.6µM*
CCn1c(N2CCN(C(=O)C34CC5CC(CC(C5)C3)C4)CC2)nc2ccccc21 | ? | ? | 29µM* | ? | 26µM*
COc1ccc(C2CC(=O)c3c(C)nc(N4CCN(Cc5ccccc5)CC4)nc3C2)cc1OC (configuration not stated) | 1% | -14% | 12µM* | -2 | 13µM*
CC(=O)Oc1ccc2ccccc2c1C(NC(=O)C(C)C)c1cccc([N+](=O)[O-])c1 (configuration not stated) | ? | 0% | ? | -74* | ?
COC(=O)c1ccn(Cc2ccccc2Cl)n1 | -8% | 0% | 0% | 15 | 0%
Cc1cc(C)nc(S[C@H]2C[C@@H](C(=O)N3CCN(c4ccccc4F)CC3)N(Cc3ccccc3F)C2)n1 | . | . | -21% | . | -21%
Cc1cc(C2(c3ccc(O)c(C)c3)OC(=O)c3ccccc32)ccc1O | 0% | -6% | -30% | 0 | ?
NCC(=O)N1CCC(C(=O)N[C@@H](Cc2c[nH]c3ccccc23)C(=O)O)CC1 | 0% | 12% | -2% | 0 | 17%
Cc1nc2nc(SCc3ccc([N+](=O)[O-])cc3)[nH]c2cc1Br | -21% | -19% | -8% | 3 | -27%
CC1=Nc2ccccc2N=C(NC(=O)CSc2nnnn2-c2ccccc2)C1c1ccccc1 (configuration not stated) | -14% | 1%[9.24 µM] | ? | -13 | 29µM*
Cc1ccc(S(=O)(=O)Nc2ccc3c(c2)C(=O)N([C@@H](C)CO)C[C@@H](C)[C@@H](CN(C)S(=O)(=O)c2ccccc2)OCCCC[C@H](C)O3)cc1 | -14% | -3% | 8.2µM* | -9 | 10µM*
O=C(Nc1ccc(N2CCOCC2)cc1)C1(c2ccc(Cl)cc2)CCC1 | -6% | -5% | -28% | -22 | ?
CCC1=NN(C(=O)c2ccc(Cl)cc2)C(O)(c2ccc(C)cc2)C1 (configuration not stated) | ? | ? | ? | 48 | ?

Bioassay records deposited in PubChem by National Center for Advancing Translational Sciences (NCATS).
